Assay outcomes deposited in PubChem BioAssay by National Center for Advancing Translational Sciences (NCATS).
Only some compounds are listed: those with a hit (about 9.4% of all), similar ones and a draw of the others.
ALDH1A1 block = qHTS Assay for Inhibitors of Aldehyde Dehydrogenase 1 (ALDH1A1); Aldehyde dehydrogenase 1A1 (Homo sapiens), P00352; Purified ALDH1A1, NADH fluorescence, propionaldehyde substrate; Potency, µM (titrated, usually from 75.3 µM), without a hit: at the top dose activity, negative = inhibition, actives largely listed as inhibitors; 220,000 compounds, 7.3% hits; AID 1030, 2008; active means well fitted inhibition curve with a large enough effect, not every such curve was filed as active; inconclusive means small, poorly fitted or top-dose-only effect, or another doubt; inactive means no such curve, though single readings can be large or run the other way;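 further: potency means the concentration at half of the fitted maximal effect; plate controls were no enzyme wells and a reference inhibitor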
Target sequence (P00352 whole entry, looked up): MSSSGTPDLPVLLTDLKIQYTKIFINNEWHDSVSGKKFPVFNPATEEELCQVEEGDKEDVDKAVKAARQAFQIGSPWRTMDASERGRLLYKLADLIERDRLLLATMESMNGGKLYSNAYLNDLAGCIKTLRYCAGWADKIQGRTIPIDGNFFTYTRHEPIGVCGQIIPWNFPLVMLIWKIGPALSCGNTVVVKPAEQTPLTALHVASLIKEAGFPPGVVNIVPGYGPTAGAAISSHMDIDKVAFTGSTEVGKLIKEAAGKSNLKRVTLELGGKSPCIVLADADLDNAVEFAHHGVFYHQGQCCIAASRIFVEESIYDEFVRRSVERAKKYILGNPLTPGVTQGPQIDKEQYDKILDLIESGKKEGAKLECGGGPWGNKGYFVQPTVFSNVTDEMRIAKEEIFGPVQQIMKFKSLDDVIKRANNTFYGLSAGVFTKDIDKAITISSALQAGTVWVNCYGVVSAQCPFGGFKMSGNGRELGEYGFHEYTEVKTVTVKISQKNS
IMPase Li inh = qHTS Assay for Identifying the Cell-Membrane Permeable IMPase Inhibitors: Potentiation with Lithium; CHO-M1 cells, IP1 TR-FRET (IP-One), carbachol + lithium; 210,000 compounds, 0.35% hits; Potency, µM (titrated, usually from 59.4 µM), for the others: top-dose activity, negative = IMPase inhibition, hits mostly inhibitors; AID 1457, 2008;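 further: IP1 builds up when IMPase is blocked and the TR-FRET signal falls; potency means the concentration at half of the fitted maximal effect; plate controls were basal vehicle for no effect and high inhibitor control for full effect; nearly all actives have a fitted effect of over 50% in size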
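CHO cells stably expressing M1 receptor (2000/well, cultured 16–30 h) treated 30 min at 37C with compound plus low lithium. Cytosolic IP1 by TR-FRET (665/620 ratio and 620 channel) after 10 min lysis; AC50 by Hill fit.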
HPGD inh = qHTS Assay for Inhibitors of HPGD (15-Hydroxyprostaglandin Dehydrogenase); 15-hydroxyprostaglandin dehydrogenase [NAD(+)] (Homo sapiens), P15428; purified HPGD, NADH fluorescence kinetic, PGE2 substrate; Potency, µM, inactives show at the top dose activity change, negative = inhibition, hits mostly inhibitors; 150,000 compounds, 4.3% hits; AID 894, 2007; active means well fitted inhibition curve with a large enough effect, not every such curve was filed as active; inconclusive means small, poorly fitted or top-dose-only effect, or another doubt; inactive means no such curve, though single readings can be large or run the other way; further: potency means the concentration at half of the fitted maximal effect; on the % scale 0 is the no-effect control and ±100 the full control effect
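NADH formation kinetics: reaction with 30 uM PGE2 and 1 mM NAD+ (final), 20 nM enzyme, Tris-HCl pH 8 with Tween 20, after 15 min compound preincubation at room temperature. Fluorescence change, last versus first of five reads.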
IMPase inh = qHTS Assay for Identifying the Cell-Membrane Permeable IMPase Inhibitors; Inositol monophosphatase 1 (Rattus norvegicus), P97697; CHO-M1 cells, IP1 accumulation, HTRF TR-FRET ratio; inhibition (IP1 accumulation), % at 46.1 µM; 120,000 tested, under 10 active; active means well fitted curve in the direction sought with a large enough effect in the signal ratio, not every such curve was filed as active; inconclusive means small, poorly fitted or top-dose-only effect, or a change in a side signal; inactive means no such curve, though single readings can be large or run the other way; the % refers to the signal ratio;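 further: cells stimulated with carbachol in lithium chloride buffer; plate controls were DMSO basal wells for no effect and reference inhibitor wells for full effect; higher means more IMPase inhibition seen as more IP1 and lower FRET ratio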
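CHO-M1, 2000 cells/well, cultured 16–30 h; cpd up to 46 uM; carbachol (50 uM solution, stimulation buffer w/ 50 mM LiCl, pH 7.4), 30 min 37C; IP-One TR-FRET, 10 min RT; Ex 320/Em 665, 620; Hill-fit AC50.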
HTT ATP protect = qHTS Multiplex Assay to Identify Dual Action Probes in a Cell Model of Huntington: Cytoprotection (ATP) | PC12 HTT-Q103 induced, cytoprotection, ATP luminescence, 40 h | Potency, µM (highest dose often 56.4 µM), for the others: cytoprotection (ATP increase), actives largely listed as activators | 230,000 compounds, 0.14% hits; further: potency means the concentration at half of the fitted maximal effect; % of control where 0% means no effect; nearly all actives have a fitted effect of over 45% in size
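PC12 cells stably carrying ecdysone-inducible Htt exon 1 (Q103)–GFP were induced with 100 nM tebufenozide (final) alongside library compounds in a dose series. Cytoprotection was scored as retained ATP by ATPlite luminescence.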
HttQ103 aggreg = qHTS Multiplex Assay to Identify Dual Action Probes in a Cell Model of Huntington: Aggregate Formation (GFP). PC12 HttQ103-GFP aggregates, Acumen cytometry, 40 h. Potency, µM (top dose mostly 46.1 µM), for inactives: top-dose activity change, negative = inhibition, usual class: inhibitors. 220,000 compounds, 1.1% hits; further: potency means the concentration at half of the fitted maximal effect; on the % scale 0 is the no-effect control and ±100 the full control effect; nearly all actives have a fitted effect of over 60% in size
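Using laser scanning cytometry, GFP-positive aggregates were counted after lysis of PC12 cells induced with 100 nM tebufenozide to express HTT exon 1 Q103–GFP. Compounds were tested in titration.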
Numbers without * were called inactive; u = inconclusive; x = no result shown; ! = not active in a repeat; [ ] = another dose, or the depositor's remark. Unless noted, the call rests on the fitted dose curve; in most records, active means well fitted curve in the direction sought with a large enough effect; inconclusive means small, poorly fitted or top-dose-only effect, or another doubt; inactive means no such curve, though single readings can be large; an effect the other way counts as inactive or inconclusive.

SMILES | ALDH1A1 block | IMPase Li inh | HPGD inh | IMPase inh | HTT ATP protect | HttQ103 aggreg
Cn1c(=O)c2c(nc(CN3CCN(Cc4ccccc4)CC3)n2Cc2cccc(Cl)c2)n(C)c1=O | u | 20%[38.3 µM] | 5% | 6 | -8% | -14%
COc1cc(/C=C/C(=O)/C=C(O)/C=C/c2ccc(O)c(OC)c2)ccc1O | -4% | 4% | 22µM*! | x | u | 5%
CC(=O)Nc1ccc(NC(=O)CSc2nnc(CNc3ccc(F)cc3)n2CC2CCCO2)cc1 (configuration not stated) | -9% | 5% | x | x | 30%[10 µM] | 9%
O=C(CN(Cc1ccccc1)S(=O)(=O)c1ccccc1)N/N=C/c1ccc2c(c1)OCO2 | u | 7%[38.3 µM] | 11µM* | 5 | -48% | -7%
COc1ccc(/C=C/C(=O)Nc2sc3c(c2C(N)=O)CCC(C)C3)cc1OC (configuration not stated) | x | x | x | 0 | x | x
O=c1cnc2cnc(N3CCNCC3)nc2n1CCc1ccccc1 | u | 10% | u | x | u | x
O=C(c1ccc(Br)cc1)c1cc([N+](=O)[O-])ccc1N1CCCCC1 | 2.8µM* | -23%[38.3 µM] | -13% | -21 | -112% | 27%
c1ccc2c(NCCN3CCOCC3)nc(-c3ccc4c(c3)OCO4)nc2c1 | 1% | 15% | x | x | -63% | x
S=C(Nc1cccnc1)Nc1cccc2cnccc12 | 13µM* | 8% | x | x | -37% | -32%
Cc1cc(C)c(NC(=O)C2CCCCN2C)c(C)c1 (configuration not stated) | -3% | 23%[38.3 µM] | -8% | 1 | 3% | 2%[9.22 µM]
COc1ccc(NC(=O)Nc2cccs2)cc1OC | 22µM* | 12%[38.3 µM] | -7% | -4 | -55% | 19%[9.22 µM]
COc1ccc(CCN(Cc2ccccn2)C(=S)Nc2ccccc2C)cc1OC | 20µM* | 18% | x | x | -6% | 0%
CN(C)c1ccc(CNC(=O)c2ccc(CNc3c(N4CCCCC4)c(=O)c3=O)cc2)cc1 | 28µM* | 4%[38.3 µM] | 22µM* | 5 | -29% | -8%
OCc1nc2ccccc2n1/N=C/c1cccs1 | x | x | x | x | 2%[10 µM] | 1%[9.22 µM]
CC(C)Cn1c(SCc2nnc(-c3cccs3)o2)nc(O)cc1=O | -9% | 3%[38.3 µM] | 16µM* | 11 | -3%[10 µM] | 2%
COc1ccccc1NS(=O)(=O)c1cc(N)ccc1N1CCCCC1 | 3.2µM* | -3% | x | x | -27% | -2%
COc1ccnc(CSC(N)=Nc2cccc(C(F)(F)F)c2)c1 | 20µM* | 3% | -13% | x | x | 27%
CC1(C)CC(=O)C(C=NCCN2CCN(C(=O)c3ccccc3)CC2)=C(O)C1 | -38% | -7%[38.3 µM] | -10% | 1 | 10% | -3%[9.22 µM]
COc1ccc(COc2ccccc2C(=O)NCc2ccccc2)cc1F | u | 22% | 16µM* | x | 21%[10 µM] | u
O=C(NC1CCCCC1NC(=O)c1cccs1)c1cccs1 (configuration not stated) | 9% | 1%[38.3 µM] | -8% | 4 | 4%[0.074 µM] | 7%
O=C(NC(=S)NCCSc1ccccc1)c1cccnc1 | 14µM* | 11% | -14% | x | 0%[10 µM] | -2%
CCN(CC(=O)NC(C)C)C(=O)[C@@H](NC(=O)c1ccco1)C(C)C | 2% | 6% | x | x | -12%[10 µM] | 16%
CCSC1=N/C(=C\c2ccc(-c3ccccc3[N+](=O)[O-])o2)C(=O)S1 | 0.32µM* | -7%[38.3 µM] | -19% | 10 | -14% | 16%
CCCn1nnc(NC(=O)c2cc(Br)cc(Br)c2OC)n1 | 11µM* | x | x | 8 | 10% | 31%
CCOCC(=O)N1CCCC(C(=O)OCC)C1 (configuration not stated) | 3.5µM* | -9%[38.3 µM] | -2% | -3 | 9%[0.074 µM] | -13%
